# Inconclusive results are not listed. Entries that show only a call come without a potency. Values without a mark were called inactive. Calls of active or inactive are those of the source. Calls come from the whole dose curve; as a rule, active = well fitted inhibition curve with a large enough effect; inconclusive = small, poorly fitted or top-dose-only effect; inactive = flat fitted curve, though single readings scatter.
# Molecular target: Calcium and integrin-binding protein 1 (Homo sapiens) (UniProt Q99828)
# Test: Primary qHTS for Identification of Calcium Integrin Binding Protein 1 (CIB1) Competitor (AID 1508620);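 note: GST tagged CIB1 binding a fluorescein labelled alphaIIb integrin peptide tracer; top concentration of the series differs between compounds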
# Conditions: CIB1-GST / FITC-alphaIIb peptide fluorescence polarization; series mostly up to 57.7 µM
# Procedure, shortened: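 Fluorescence polarization competition: CIB1-GST (1 uM final) preincubated with compound 15 min at room temperature, then FITC-labeled alphaIIb peptide (100 nM final) added for another 15 min. Polarization read at Ex 480/Em 540.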
# Calcium and integrin-binding protein 1 (Homo sapiens), sequence (Q99828 whole entry, looked up): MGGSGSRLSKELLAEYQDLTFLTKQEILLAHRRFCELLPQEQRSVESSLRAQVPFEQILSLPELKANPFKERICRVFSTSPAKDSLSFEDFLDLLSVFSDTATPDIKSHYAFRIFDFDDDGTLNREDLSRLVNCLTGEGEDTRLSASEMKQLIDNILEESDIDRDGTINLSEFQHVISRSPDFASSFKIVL
Compound,Potency,"activity change, negative = inhibition"
CC1(C)C(=O)N2c3ccccc3[C@]3(CC(n4cnc5ccccc5c4=O)C(=O)O3)[C@H]2N1O (stereo not given in full),inactive,–
CC1=CC(=O)OC(C)(CC(C)(O)C(=O)O)C1 (stereo not given),inactive,–
O=C(O)c1n[nH]c2c1C[C@H]1C[C@@H]21,inactive,–
C[C@@H]1O[C@@H](O[C@H]2[C@H](OC(=O)[C@]34CCC(C)(C)C[C@H]3C3=CCC5[C@@]6(C)C[C@H](O)[C@H](O[C@@H]7O[C@H](CO)[C@@H](O[C@@H]8O[C@H](CO)[C@@H](O)[C@H](O)[C@H]8O)[C@H](O)[C@H]7O)[C@@](C)(CO)C6[C@H](O)C[C@@]5(C)[C@]3(C)C[C@H]4O)OC[C@H](O)[C@@H]2O)[C@H](O)[C@H](O)[C@H]1O[C@@H]1OC[C@@H](O)[C@H](O[C@@H]2OC[C@](O)(CO)[C@H]2O)[C@H]1O (stereo not given in full),–,4.23% [at 12.4 µM]
CC(=O)Oc1cc2c(s1)CCN([C@H](C(=O)C1CC1)c1ccccc1F)C2,inactive,–
C=C1C2=CC(O)C(C)C1(C)CC/C(C)=C/CCC1(C)OC1C2=O (stereo not given),inactive,–
COC1CCCC/C(C)=C/C2C=C(C)C(C)C3C(CC(C)C)NC(=O)C23C(=O)C1 (stereo not given),inactive,–
Cn1c(=O)c2nc(/C=C/c3cccc(Cl)c3)n(C)c2n(C)c1=O,inactive,–
C[C@@H]1O[C@@H](O[C@H]2[C@H](OC(C#N)c3ccc(O)cc3)O[C@H](CO)[C@@H](O)[C@@H]2O)[C@H](O)[C@H](O)[C@H]1O (stereo not given in full),inactive,–
N[C@@H](CC(=O)N1CCn2c(nnc2C(F)(F)F)C1)Cc1[nH]nc2c(F)c(F)ccc12,inactive,–
C[C@@H]1O[C@@H](O[C@H]2[C@H](O[C@H]3CO[C@@H](O[C@H]4CC[C@@]5(C)C(CC[C@]6(C)C5CC[C@]57OC[C@@]8(CC[C@](C)(CO)CC85)[C@H](O)C[C@]76C)C4(C)C)[C@H](O[C@@H]4O[C@H](CO)[C@@H](O)[C@H](O)[C@H]4O)[C@H]3O)O[C@H](CO)[C@@H](O)[C@@H]2O)[C@H](O)[C@H](O)[C@H]1O (stereo not given in full),inactive,–
CC(/C=C/[C@]1(O)[C@@]2(C)CO[C@@]1(C)C[C@@H](O)C2)=C\C(=O)O[C@@H]1O[C@H](CO)[C@@H](O)[C@H](O)[C@H]1O,inactive,–
CC(=O)OC1C=C(C(=O)O)C2(CO)CCC(C)C(C)(CCc3ccoc3)C2C1 (stereo not given),inactive,–
OCc1ccccc1O[C@@H]1O[C@H](CO)[C@@H](O)[C@H](O)[C@H]1O,inactive,–
CN1C(=O)c2ccccc2-n2c(nc3ccccc3c2=O)/C1=C/c1ccccc1,inactive,–
CC1CCC2(C)C(CC(O)C(O)C23CO3)C1(C)CCC1=CC(=O)OC1O (stereo not given),inactive,–
C[C@@H]1O[C@@H](O[C@@H]2[C@@H](O)[C@@H](O)[C@H](O[C@@H]3[C@@H](O)[C@@H](O[C@]4(CO)O[C@H](CO)[C@@H](O)[C@@H]4OC(=O)/C=C/c4ccc(O)cc4)O[C@H](CO)[C@H]3OC(=O)/C=C/c3ccc(O)cc3)O[C@H]2C)[C@H](O)[C@H](O)[C@H]1O,inactive,–
CC1(C)CC[C@]2(C(=O)O)CC[C@]3(C)C(=CCC4[C@@]5(C)C[C@@H](O)[C@H](O)C(C)(C)C5CC[C@]43C)[C@@H]2[C@@H]1O (stereo not given in full),inactive,–
C[C@@H]1C[C@H]2[C@@H]3CCC4=CC(=O)C=C[C@]4(C)[C@@]3(F)[C@@H](O)C[C@]2(C)[C@@]1(O)C(=O)COP(=O)(O)O,inactive,–
CC1=C2C=C(CO)C(CO)CCC2(C)CCC1=O (stereo not given),inactive,–
CC(C)c1cc2c(c(O)c1O[C@@H]1O[C@H](CO)[C@@H](O)[C@H](O)[C@H]1O)CC1(O)CCC(O)C(C)(C)C1CC2 (stereo not given in full),inactive,–
C[C@H]1CC[C@@]2(OC1)O[C@H]1CC3C4CC=C5C[C@H](O)C[C@@H](O[C@@H]6O[C@@H](C)[C@H](O)[C@@H](O)[C@H]6O[C@@H]6O[C@@H](C)[C@H](O)[C@@H](O)[C@H]6O)[C@]5(C)C4CC[C@]3(C)[C@H]1[C@@H]2C (stereo not given in full),inactive,–
C[C@H]1[C@H](C)CC[C@]2(C(=O)O[C@@H]3O[C@H](CO)[C@@H](O)[C@H](O)[C@H]3O)CC[C@]3(C(=O)O)C(=CCC4[C@@]5(C)CC[C@H](O[C@@H]6O[C@H](CO)[C@@H](O)[C@H](O)[C@H]6O)C(C)(C)C5CC[C@]43C)[C@H]12 (stereo not given in full),inactive,–
CC1=CC(=O)C2C(C)(C)CCCC2(C)C12CCC1(COC(=O)C1)O2 (stereo not given),inactive,–
CC1(C)CC[C@]2(C(=O)O)CC[C@]3(C)C(=CCC4[C@@]5(C)CC[C@H](O[C@@H]6O[C@H](C(=O)O)[C@@H](O)[C@H](O)[C@H]6O)C(C)(CO)C5CC[C@]43C)C2C1 (stereo not given in full),inactive,–
